From the supplement of paper PMC10849652
Targets with a hit are over-represented here; the source holds about 8,800 in all. About 0.5% of all pairs of compound and target were hits. Unmarked numbers belong to inactive results.

What was measured:
Experiment in all cases: log2 fold change, soluble protein after heating vs DMSO (PISA); higher = thermal stabilisation; K562 lysate, 10 uM; active = over 0.2 and 3.5 SD of the protein, either way, in both replicates (recomputed)
lapatinib = compound: CS(=O)(=O)CCNCc1ccc(-c2ccc3ncnc(Nc4ccc(OCc5cccc(F)c5)c(Cl)c4)c3c2)o1 [lapatinib]
Procedure, shortened: (§1)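 Pellets of K562 cells were dounce-homogenised in PBS pH 7.4 with 1 mM MgCl2, and the crude extract was held at 1 mg/mL protein for a 30 min treatment with 10 μM compound. Aliquots were heated for 3 min over 48°C-58°C and pooled before NP-40 was added to 0.5% at 4°C. The supernatant from 21,000xg for 90 min was quantified by TMTpro 16plex LC-MS/MS with channel sums equalised. Values are reported from duplicates as log-two fold change in thermal stability relative to solvent controls.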

pictilisib = compound: CS(=O)(=O)N1CCN(Cc2cc3nc(-c4cccc5[nH]ncc45)nc(N4CCOCC4)c3s2)CC1 [pictilisib]
Procedure, shortened: as §1

crizotinib = compound: C[C@@H](Oc1cc(-c2cnn(C3CCNCC3)c2)cnc1N)c1c(Cl)ccc(F)c1Cl [crizotinib]
Procedure, shortened: as §1

[1] = compound: C[C@H](C1=CC=C(C=C1)C(=O)NC2=C3C=CNC3=NC=C2)N
Procedure, shortened: as §1

duvelisib = compound: C[C@H](Nc1ncnc2nc[nH]c12)c1cc2cccc(Cl)c2c(=O)n1-c1ccccc1 [duvelisib]
Procedure, shortened: as §1

gandotinib = compound: Cc1cc(Nc2cc(CN3CCOCC3)c3nc(C)c(Cc4ccc(Cl)cc4F)n3n2)n[nH]1 [gandotinib]
Procedure, shortened: as §1

tozasertib = compound: Cc1cc(Nc2cc(N3CCN(C)CC3)nc(Sc3ccc(NC(=O)C4CC4)cc3)n2)n[nH]1 [tozasertib]
Procedure, shortened: as §1

doramapimod = compound: Cc1ccc(-n2nc(C(C)(C)C)cc2NC(=O)Nc2ccc(OCCN3CCOCC3)c3ccccc23)cc1 [doramapimod]
Procedure, shortened: as §1

bafetinib = compound: Cc1ccc(NC(=O)c2ccc(CN3CC[C@H](N(C)C)C3)c(C(F)(F)F)c2)cc1Nc1nccc(-c2cncnc2)n1 [bafetinib]
Procedure, shortened: as §1

[2] = compound: Cc1cccc(CC(=O)N2CCc3c2ccc(-c2cn(C)c4ncnc(N)c24)c3F)n1
Procedure, shortened: as §1

nilotinib = compound: Cc1cn(-c2cc(NC(=O)c3ccc(C)c(Nc4nccc(-c5cccnc5)n4)c3)cc(C(F)(F)F)c2)cn1 [nilotinib]
Procedure, shortened: as §1

[3] = compound: Cc1nc(Nc2n[nH]c3c2CN(C(=O)N[C@H](CN(C)C)c2ccccc2)C3(C)C)c2sccc2n1
Procedure, shortened: as §1

dasatinib = compound: Cc1nc(Nc2ncc(C(=O)Nc3c(C)cccc3Cl)s2)cc(N2CCN(CCO)CC2)n1 [dasatinib]
Procedure, shortened: as §1

[4] = compound: Cc1ncc(-c2ccnc(Nc3ccc(S(C)(=O)=O)cc3)n2)n1C(C)C
Procedure, shortened: as §1

[5] = compound: Cn1cc(-c2ccc3c(c2)CCN3C(=O)Cc2cccc(C(F)(F)F)c2)c2c(N)ncnc21
Procedure, shortened: as §1

quisinostat = compound: Cn1cc(CNCC2CCN(c3ncc(C(=O)NO)cn3)CC2)c2ccccc21 [quisinostat]
Procedure, shortened: as §1

tipifarnib = compound: Cn1cncc1[C@@](N)(c1ccc(Cl)cc1)c1ccc2c(c1)c(-c1cccc(Cl)c1)cc(=O)n2C [tipifarnib]
Procedure, shortened: as §1

[6] = compound: NC(=O)Nc1cc(-c2cccc(F)c2)sc1C(=O)N[C@H]1CCCNC1
Procedure, shortened: as §1

[7] = compound: NC(=O)c1cnc(N[C@@H]2CCCC[C@@H]2N)nc1Nc1cccc(-n2nccn2)c1
Procedure, shortened: as §1

[8] = compound: NC1(c2ccc(-c3nc4ccn5c(=O)[nH]nc5c4cc3-c3ccccc3)cc2)CCC1
Procedure, shortened: as §1

UniProt Q8TCD1, sequence (Q8TCD1 whole entry, looked up): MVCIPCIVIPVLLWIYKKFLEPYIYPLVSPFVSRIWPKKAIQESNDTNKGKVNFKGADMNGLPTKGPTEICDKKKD
UniProt Q9HD20, sequence (Q9HD20 whole entry, looked up): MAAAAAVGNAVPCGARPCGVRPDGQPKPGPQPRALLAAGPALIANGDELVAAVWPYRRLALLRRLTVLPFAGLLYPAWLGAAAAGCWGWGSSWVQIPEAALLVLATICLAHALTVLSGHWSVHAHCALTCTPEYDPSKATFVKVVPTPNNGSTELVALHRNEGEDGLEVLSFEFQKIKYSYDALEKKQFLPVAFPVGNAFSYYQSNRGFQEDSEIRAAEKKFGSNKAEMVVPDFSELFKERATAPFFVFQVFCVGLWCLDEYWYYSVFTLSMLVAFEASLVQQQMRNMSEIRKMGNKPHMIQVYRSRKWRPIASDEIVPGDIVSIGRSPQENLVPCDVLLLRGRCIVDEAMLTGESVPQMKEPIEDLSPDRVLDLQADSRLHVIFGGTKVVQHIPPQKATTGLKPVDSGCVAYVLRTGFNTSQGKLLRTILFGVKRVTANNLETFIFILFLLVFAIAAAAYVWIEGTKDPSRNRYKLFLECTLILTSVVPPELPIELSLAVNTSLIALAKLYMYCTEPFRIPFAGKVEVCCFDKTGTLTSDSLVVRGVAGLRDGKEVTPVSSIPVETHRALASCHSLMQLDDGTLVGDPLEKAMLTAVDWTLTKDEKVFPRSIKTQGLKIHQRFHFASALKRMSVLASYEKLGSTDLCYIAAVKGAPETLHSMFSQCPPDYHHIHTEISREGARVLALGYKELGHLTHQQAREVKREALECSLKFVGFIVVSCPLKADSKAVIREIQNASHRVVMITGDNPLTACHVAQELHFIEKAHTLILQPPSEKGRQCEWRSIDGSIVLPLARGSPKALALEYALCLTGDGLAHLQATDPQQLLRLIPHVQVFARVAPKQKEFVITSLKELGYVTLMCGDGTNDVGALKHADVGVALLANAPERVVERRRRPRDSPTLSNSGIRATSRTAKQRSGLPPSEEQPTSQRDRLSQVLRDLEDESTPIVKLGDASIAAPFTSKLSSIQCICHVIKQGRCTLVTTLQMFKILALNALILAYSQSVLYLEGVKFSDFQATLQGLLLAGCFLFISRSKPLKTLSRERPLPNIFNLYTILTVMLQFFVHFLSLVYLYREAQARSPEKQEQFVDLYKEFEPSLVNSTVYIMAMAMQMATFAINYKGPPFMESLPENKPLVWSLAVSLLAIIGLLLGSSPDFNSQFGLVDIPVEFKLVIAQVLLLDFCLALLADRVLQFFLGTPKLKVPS
UniProt Q9NW68, sequence (Q9NW68 whole entry, looked up): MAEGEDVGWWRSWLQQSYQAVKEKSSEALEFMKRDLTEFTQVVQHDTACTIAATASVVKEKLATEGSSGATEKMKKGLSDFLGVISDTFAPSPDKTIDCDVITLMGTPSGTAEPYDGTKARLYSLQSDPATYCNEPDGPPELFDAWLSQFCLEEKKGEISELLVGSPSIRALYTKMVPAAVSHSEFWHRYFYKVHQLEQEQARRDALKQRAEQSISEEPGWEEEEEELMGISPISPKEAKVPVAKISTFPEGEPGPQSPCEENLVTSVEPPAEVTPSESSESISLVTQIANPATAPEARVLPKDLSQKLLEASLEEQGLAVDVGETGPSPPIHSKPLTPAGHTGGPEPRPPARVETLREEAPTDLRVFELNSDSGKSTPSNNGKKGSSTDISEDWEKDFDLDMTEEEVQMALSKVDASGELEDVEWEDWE
UniProt Q9Y2V0, sequence (Q9Y2V0 whole entry, looked up): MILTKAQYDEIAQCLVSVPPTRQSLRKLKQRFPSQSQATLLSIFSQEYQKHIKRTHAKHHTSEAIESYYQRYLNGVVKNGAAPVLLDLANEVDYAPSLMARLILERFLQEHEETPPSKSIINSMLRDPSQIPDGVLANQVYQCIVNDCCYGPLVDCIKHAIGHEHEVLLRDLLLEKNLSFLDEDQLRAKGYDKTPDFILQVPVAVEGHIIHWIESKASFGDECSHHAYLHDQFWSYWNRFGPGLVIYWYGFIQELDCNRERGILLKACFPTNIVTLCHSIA
UniProt O43861, sequence (O43861 whole entry, looked up): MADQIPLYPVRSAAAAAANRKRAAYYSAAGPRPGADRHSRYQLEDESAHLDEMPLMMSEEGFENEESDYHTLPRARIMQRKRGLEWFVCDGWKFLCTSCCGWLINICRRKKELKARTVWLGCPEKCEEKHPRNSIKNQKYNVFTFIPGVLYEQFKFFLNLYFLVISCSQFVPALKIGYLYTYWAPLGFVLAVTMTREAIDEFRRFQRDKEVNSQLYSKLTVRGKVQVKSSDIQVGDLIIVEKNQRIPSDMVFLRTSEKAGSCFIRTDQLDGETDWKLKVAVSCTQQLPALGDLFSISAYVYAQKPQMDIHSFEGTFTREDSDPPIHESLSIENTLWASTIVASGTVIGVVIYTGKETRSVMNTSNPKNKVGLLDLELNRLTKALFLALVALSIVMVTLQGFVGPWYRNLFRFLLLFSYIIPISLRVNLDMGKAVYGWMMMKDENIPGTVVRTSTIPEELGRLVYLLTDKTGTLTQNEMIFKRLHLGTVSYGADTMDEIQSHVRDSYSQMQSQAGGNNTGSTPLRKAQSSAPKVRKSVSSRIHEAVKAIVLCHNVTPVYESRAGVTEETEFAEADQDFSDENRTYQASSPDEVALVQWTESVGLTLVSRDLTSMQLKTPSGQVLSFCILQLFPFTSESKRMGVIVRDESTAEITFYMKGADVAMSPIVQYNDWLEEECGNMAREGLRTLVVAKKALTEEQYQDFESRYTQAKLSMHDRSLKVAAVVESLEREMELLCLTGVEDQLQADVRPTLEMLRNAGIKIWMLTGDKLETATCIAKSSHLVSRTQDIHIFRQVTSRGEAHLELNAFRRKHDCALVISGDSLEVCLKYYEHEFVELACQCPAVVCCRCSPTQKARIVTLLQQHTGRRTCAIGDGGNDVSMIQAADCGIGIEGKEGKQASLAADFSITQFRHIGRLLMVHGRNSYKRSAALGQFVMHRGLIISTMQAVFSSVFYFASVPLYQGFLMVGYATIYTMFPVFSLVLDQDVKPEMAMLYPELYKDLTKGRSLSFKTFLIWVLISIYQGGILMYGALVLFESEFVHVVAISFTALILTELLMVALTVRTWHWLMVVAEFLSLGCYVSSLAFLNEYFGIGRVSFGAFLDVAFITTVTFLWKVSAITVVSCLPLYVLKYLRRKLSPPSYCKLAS
UniProt P42574, sequence (P42574 whole entry, looked up): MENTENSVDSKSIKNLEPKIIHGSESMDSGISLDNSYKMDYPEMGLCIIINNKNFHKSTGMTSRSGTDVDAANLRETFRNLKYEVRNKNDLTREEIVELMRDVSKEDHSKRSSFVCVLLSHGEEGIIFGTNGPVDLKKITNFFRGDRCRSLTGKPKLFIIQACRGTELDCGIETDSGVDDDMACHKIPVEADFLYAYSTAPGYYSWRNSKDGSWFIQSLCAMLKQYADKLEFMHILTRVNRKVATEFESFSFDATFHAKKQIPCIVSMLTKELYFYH
UniProt Q13555, sequence (Q13555 whole entry, looked up): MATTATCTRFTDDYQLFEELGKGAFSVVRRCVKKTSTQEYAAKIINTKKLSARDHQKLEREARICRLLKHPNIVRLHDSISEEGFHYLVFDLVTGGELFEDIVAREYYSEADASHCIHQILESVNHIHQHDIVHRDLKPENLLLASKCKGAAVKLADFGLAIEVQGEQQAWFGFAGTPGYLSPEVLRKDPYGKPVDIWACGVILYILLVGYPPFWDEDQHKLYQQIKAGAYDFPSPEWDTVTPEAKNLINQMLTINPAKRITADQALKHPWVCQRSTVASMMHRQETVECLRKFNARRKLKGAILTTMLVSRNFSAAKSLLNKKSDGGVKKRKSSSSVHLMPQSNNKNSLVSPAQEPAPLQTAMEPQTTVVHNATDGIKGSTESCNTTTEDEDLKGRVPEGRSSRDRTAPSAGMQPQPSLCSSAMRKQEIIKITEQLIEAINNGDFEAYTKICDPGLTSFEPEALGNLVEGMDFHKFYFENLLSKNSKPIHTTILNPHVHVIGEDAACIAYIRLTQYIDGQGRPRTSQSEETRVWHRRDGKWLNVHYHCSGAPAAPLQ
UniProt P55211, sequence (P55211 whole entry, looked up): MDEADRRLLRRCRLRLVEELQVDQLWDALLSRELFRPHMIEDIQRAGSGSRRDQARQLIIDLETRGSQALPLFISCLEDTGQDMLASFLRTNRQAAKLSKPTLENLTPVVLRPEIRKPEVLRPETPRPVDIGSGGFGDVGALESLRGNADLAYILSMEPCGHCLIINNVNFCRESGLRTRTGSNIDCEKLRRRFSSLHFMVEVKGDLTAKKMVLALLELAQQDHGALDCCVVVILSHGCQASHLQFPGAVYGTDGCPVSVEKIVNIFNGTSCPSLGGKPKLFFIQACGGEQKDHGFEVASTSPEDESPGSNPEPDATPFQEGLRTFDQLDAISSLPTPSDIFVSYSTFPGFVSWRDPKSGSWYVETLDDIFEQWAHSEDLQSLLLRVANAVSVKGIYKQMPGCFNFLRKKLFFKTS
UniProt Q92879, sequence (Q92879 whole entry, looked up): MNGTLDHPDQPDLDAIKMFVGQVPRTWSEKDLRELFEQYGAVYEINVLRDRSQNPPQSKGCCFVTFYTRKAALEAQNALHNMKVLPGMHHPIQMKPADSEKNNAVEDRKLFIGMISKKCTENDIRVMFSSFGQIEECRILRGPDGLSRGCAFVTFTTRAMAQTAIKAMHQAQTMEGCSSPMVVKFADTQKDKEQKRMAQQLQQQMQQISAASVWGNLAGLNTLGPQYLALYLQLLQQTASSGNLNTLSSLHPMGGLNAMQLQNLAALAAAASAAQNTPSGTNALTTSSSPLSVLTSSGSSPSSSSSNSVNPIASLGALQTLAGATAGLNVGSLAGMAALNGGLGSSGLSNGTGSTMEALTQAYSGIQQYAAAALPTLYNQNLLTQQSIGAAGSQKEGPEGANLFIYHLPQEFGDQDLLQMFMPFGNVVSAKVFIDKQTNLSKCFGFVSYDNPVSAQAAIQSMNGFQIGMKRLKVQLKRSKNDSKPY

| Target | log2 fold change (lapatinib) | log2 fold change (pictilisib) | log2 fold change (crizotinib) | log2 fold change [1] | log2 fold change (duvelisib) | log2 fold change (gandotinib) | log2 fold change (tozasertib) | log2 fold change (doramapimod) | log2 fold change (bafetinib) | log2 fold change [2] | log2 fold change (nilotinib) | log2 fold change [3] | log2 fold change (dasatinib) | log2 fold change [4] | log2 fold change [5] | log2 fold change (quisinostat) | log2 fold change (tipifarnib) | log2 fold change [6] | log2 fold change [7] | log2 fold change [8] |
| --- | --- | --- | --- | --- | --- | --- | --- | --- | --- | --- | --- | --- | --- | --- | --- | --- | --- | --- | --- | --- |
| CASP9 (UniProt P55211) | 0.003 | 0.011 | -0.047 | -0.036 | 0.036 | -0.027 | 0.017 | 0.009 | -0.069 | 0.082 | -0.004 | 0.006 | -0.055 | -0.012 | -0.013 | -0.056 | 0.005 | 0.056 | -0.011 | 0.007 |
| BSDC1 (UniProt Q9NW68) | 0.088 | -0.055 | 0.012 | -0.052 | 0.016 | 0.312 (active) | -0.005 | 0.098 | -0.012 | 0.019 | 0.016 | -0.009 | 0.018 | 0.027 | -0.018 | -0.024 | -0.093 | 0.003 | -0.023 | 0.016 |
| ATP13A1 (UniProt Q9HD20) | -0.115 | -0.011 | 0.123 | 0.047 | -0.004 | -0.073 | 0.068 | -0.053 | -0.033 | 0.043 | 0.009 | 0.004 | 0.102 | 0.003 | 0.005 | 0.001 | -0.109 | -0.044 | 0.07 | 0.065 |
| C15orf41 (UniProt Q9Y2V0) | -0.078 | 0.007 | -0.033 | 0.03 | 0.059 | 0.002 | 0.102 | -0.035 | 0.009 | -0.017 | -0.041 | 0 | 0.09 | 0.038 | -0.036 | -0.023 | -0.014 | 0.076 | 0.024 | 0 |
| CELF1 isoform 4 (UniProt Q92879) | 0.011 | 0.023 | 0.032 | 0.021 | -0.036 | -0.028 | 0.019 | -0.605 (active) | -0.09 | -0.018 | -0.022 | 0.042 | -0.025 | 0 | 0 | 0.021 | -0.013 | 0.037 | 0.033 | 0.067 |
| CCDC51 (UniProt Q96ER9) | -0.038 | -0.055 | -0.01 | 0.259 (active) | -0.034 | -0.217 (active) | 0.007 | -0.053 | -0.106 | -0.232 | -0.037 | -0.049 | -0.016 | 0.035 | -0.014 | 0.017 | -0.082 | 0.02 | -0.015 | -0.04 |
| BORCS5 (UniProt Q969J3) | 0.015 | 0.096 | -0.002 | 0.037 | 0.037 | -0.038 | 0.007 | -0.011 | -0.042 | -0.006 | 0.064 | -0.021 | -0.025 | 0.082 | -0.003 | -0.017 | -0.061 | -0.017 | -0.029 | -0.009 |
| CAMK2G isoform 8 (UniProt Q13555) | -0.013 | -0.008 | -0.177 | -0.053 | -0.083 | 0.085 | -0.037 | -0.049 | 0.001 | -0.07 | -0.007 | 0.518 (active) | -0.034 | 0.039 | -0.062 | -0.125 | -0.005 | 0.219 | 0.019 | -0.125 |
| ATXN2 (UniProt Q99700) | 0.006 | -0.042 | 0.028 | 0.019 | 0.025 | 0.001 | 0.011 | 0.017 | -0.012 | -0.006 | -0.04 | 0.023 | 0.023 | -0.003 | 0.047 | -0.065 | 0.014 | 0.045 | 0.011 | -0.028 |
| ATP9B (UniProt O43861) | -0.063 | -0.269 | 0.032 | -0.181 | -0.005 | -0.037 | 0.017 | 0.136 | 0.446 (active) | 0.242 | 0.05 | 0.164 | -0.04 | -0.069 | -0.049 | 0.009 | -0.08 | -0.021 | 0.107 | 0.064 |
| CCNA2 (UniProt P20248) | -0.004 | -0.029 | -0.035 | -0.092 | 0.019 | 0.091 | -0.073 | 0.059 | 0.027 | 0.049 | -0.014 | 0.064 | 0.04 | 0.234 (active) | -0.051 | -0.086 | -0.015 | 0.005 | 0.063 | -0.021 |
| CHD5 (UniProt Q8TDI0) | 0.028 | 0.007 | -0.03 | 0 | -0.056 | 0.001 | -0.074 | 0.034 | -0.042 | -0.002 | -0.007 | 0.021 | 0.038 | -0.022 | 0.007 | -0.082 | 0.005 | 0.02 | -0.019 | 0.01 |
| CASP3 (UniProt P42574) | 0.013 | -0.021 | 0.001 | 0.249 (active) | 0.007 | -0.084 | -0.016 | 0.005 | 0.107 | -0.089 | 0.032 | -0.024 | 0.053 | 0.023 | 0.008 | -0.029 | -0.033 | 0 | -0.01 | 0.022 |
| CCDC32 isoform 2 (UniProt Q9BV29) | 0.04 | 0.02 | -0.021 | -0.195 | 0.024 | 0.025 | 0.062 | 0.007 | -0.087 | 0.085 | -0.009 | 0.024 | 0.021 | 0.105 | -0.001 | -0.05 | 0.076 | -0.028 | -0.05 | -0.03 |
| ATAD1 (UniProt Q8NBU5) | -0.158 | 0.012 | -0.022 | -0.081 | -0.051 | 0.386 (active) | 0.017 | 0.015 | -0.008 | 0.012 | 0.073 | -0.015 | 0.001 | -0.153 | 0.039 | -0.072 | -0.072 | -0.001 | 0.027 | -0.031 |
| C18orf32 (UniProt Q8TCD1) | -0.012 | 0.041 | -0.07 | -0.093 | -0.203 | 0.001 | -0.011 | -0.01 | -0.04 | 0.047 | 0.058 | -0.078 | -0.026 | 0.072 | 0.167 | 0.027 | 0.093 | -0.11 | -0.084 | 0.062 |
